Experimental data published in paper PMC9838217, “Structure of SALL4 zinc finger domain reveals link between AT-rich DNA binding and Okihiro syndrome”.
Positions count from the first letter of the chain named.

The sequences below were run against T1, SALL4 ZFC4 R900W (HT-SELEX) (Mus musculus, UniProt Q8BX22 870-940, R900W) (assay: HT-SELEX; high values mean tight binding). Conditions: protein: recombinant; vector His6-GST; dsDNA, one strand shown.
T1 sequence: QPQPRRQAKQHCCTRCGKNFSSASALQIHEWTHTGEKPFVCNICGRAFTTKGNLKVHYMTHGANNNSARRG
In short: (§1)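 Recombinant mouse SALL4 zinc finger cluster 4 (residues 870–940, 1 µg), purified, was mixed with library DNA (1.5 µg in the first cycle, 200 ng thereafter) in 100 µl of buffer containing 10 mM Tris–HCl pH 7.5, 50 mM NaCl, poly(dI-dC) and DTT, and left for 10 min at room temperature. Complexes were captured on Ni2+ beads, washed, amplified by PCR and reselected for up to 6 cycles in triplicate, after which MiSeq sequencing and a 6-mer scan followed. Binding signal is the read fraction of each canonical k-mer, given as fold change relative to the starting random library.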
ACATCC showed a binding signal of 0.969 ± 0.0252 fold-change vs cycle 0.
CACGAG gave a binding signal of 0.496 ± 0.0211 fold-change vs cycle 0.
With TCCGAA the binding signal was 0.692 ± 0.0361 fold-change vs cycle 0.
AACTAA gave a binding signal of 2.07 ± 0.133 fold-change vs cycle 0.
In the case of GTAAGA, the binding signal is reported as 1.6 ± 0.0704 fold-change vs cycle 0.
Work on TCACCA yielded a binding signal of 0.931 ± 0.0104 fold-change vs cycle 0.
ATTAAC was tested, and the binding signal was 2.1 ± 0.104 fold-change vs cycle 0.
Sequence ACACTA has a binding signal of 1.3934 ± 0.0013 fold-change vs cycle 0.
In the case of CACTGG, the binding signal is reported as 0.508 ± 0.0154 fold-change vs cycle 0.
Work on AAAGGT yielded a binding signal of 1.41 ± 0.06 fold-change vs cycle 0.
AAGTTA gave a binding signal of 2.17 ± 0.193 fold-change vs cycle 0.
For TTCGAA, the binding signal was 1.14 ± 0.0752 fold-change vs cycle 0.
With TCCTAA the binding signal was 1.56 ± 0.119 fold-change vs cycle 0.
CCTTCG gave a binding signal of 0.487 ± 0.0246 fold-change vs cycle 0.
In the case of AGGATA, the binding signal is reported as 1.69 ± 0.0876 fold-change vs cycle 0.
Sequence CACCAA has a binding signal of 0.776 ± 0.0234 fold-change vs cycle 0.
GCTGTA gave a binding signal of 0.653 ± 0.0229 fold-change vs cycle 0.
For GAGACA, the binding signal was 0.867 ± 0.0277 fold-change vs cycle 0.
GATGCA was tested, and the binding signal was 0.75 ± 0.0294 fold-change vs cycle 0.
For ATACAC, the binding signal was 1.36 ± 0.0547 fold-change vs cycle 0.
Work on ATGGTG yielded a binding signal of 0.882 ± 0.0384 fold-change vs cycle 0.
With GAGTCC the binding signal was 0.549 ± 0.0274 fold-change vs cycle 0.
ATGAGG was tested, and the binding signal was 1.03 ± 0.0436 fold-change vs cycle 0.
With GGAACC the binding signal was 0.539 ± 0.0289 fold-change vs cycle 0.
In the case of AGGAAT, the binding signal is reported as 1.63 ± 0.0707 fold-change vs cycle 0.
CGATCC showed a binding signal of 0.43 ± 0.0262 fold-change vs cycle 0.
In the case of CTCTCA, the binding signal is reported as 0.992 ± 0.023 fold-change vs cycle 0.
Work on AACTCG yielded a binding signal of 0.798 ± 0.00905 fold-change vs cycle 0.
TAACGA showed a binding signal of 1.31 ± 0.0864 fold-change vs cycle 0.
CCCTCA showed a binding signal of 0.579 ± 0.0163 fold-change vs cycle 0.
Work on ATGAAC yielded a binding signal of 1.55 ± 0.0999 fold-change vs cycle 0.
In the case of AAAAAC, the binding signal is reported as 1.49 ± 0.0832 fold-change vs cycle 0.
Work on AGGTTG yielded a binding signal of 0.894 ± 0.0252 fold-change vs cycle 0.
CCTTGA showed a binding signal of 1.041 ± 0.00922 fold-change vs cycle 0.
For ATGCAC, the binding signal was 0.667 ± 0.022 fold-change vs cycle 0.
TGACCA gave a binding signal of 0.823 ± 0.0121 fold-change vs cycle 0.
In the case of CATGAG, the binding signal is reported as 0.992 ± 0.0188 fold-change vs cycle 0.
For ATTCTG, the binding signal was 1.35 ± 0.0356 fold-change vs cycle 0.
ACTAAC was tested, and the binding signal was 1.53 ± 0.0676 fold-change vs cycle 0.
AGACTC gave a binding signal of 0.928 ± 0.0387 fold-change vs cycle 0.

These sequences were tested against T2, SALL4 ZFC4 G921D (HT-SELEX) (Mus musculus, UniProt Q8BX22 870-940, G921D) (assay: HT-SELEX; high values mean tight binding). Conditions: protein: recombinant; vector His6-GST; dsDNA, one strand shown.
T2 sequence: T1 sequence with W31R, G52D
In short: as §1
Sequence ACATCC has a binding signal of 0.991 ± 0.0197 fold-change vs cycle 0.
CACGAG was tested, and the binding signal was 0.599 ± 0.0729 fold-change vs cycle 0.
Work on TCCGAA yielded a binding signal of 0.791 ± 0.046 fold-change vs cycle 0.
AACTAA was tested, and the binding signal was 1.82 ± 0.176 fold-change vs cycle 0.
For GTAAGA, the binding signal was 1.42 ± 0.0981 fold-change vs cycle 0.
Work on TCACCA yielded a binding signal of 0.988 ± 0.0172 fold-change vs cycle 0.
ATTAAC showed a binding signal of 1.83 ± 0.178 fold-change vs cycle 0.
With ACACTA the binding signal was 1.36 ± 0.0513 fold-change vs cycle 0.
CACTGG gave a binding signal of 0.615 ± 0.0147 fold-change vs cycle 0.
For AAAGGT, the binding signal was 1.29 ± 0.0787 fold-change vs cycle 0.
In the case of AAGTTA, the binding signal is reported as 1.9 ± 0.254 fold-change vs cycle 0.
Work on TTCGAA yielded a binding signal of 1.15 ± 0.0514 fold-change vs cycle 0.
In the case of TCCTAA, the binding signal is reported as 1.46 ± 0.14 fold-change vs cycle 0.
With CCTTCG the binding signal was 0.582 ± 0.0265 fold-change vs cycle 0.
With AGGATA the binding signal was 1.5 ± 0.15 fold-change vs cycle 0.
With CACCAA the binding signal was 0.859 ± 0.0335 fold-change vs cycle 0.
With GCTGTA the binding signal was 0.75 ± 0.0402 fold-change vs cycle 0.
GAGACA showed a binding signal of 0.933 ± 0.0384 fold-change vs cycle 0.
For GATGCA, the binding signal was 0.848 ± 0.0393 fold-change vs cycle 0.
For ATACAC, the binding signal was 1.35 ± 0.0583 fold-change vs cycle 0.
ATGGTG gave a binding signal of 0.941 ± 0.0443 fold-change vs cycle 0.
With GAGTCC the binding signal was 0.669 ± 0.013 fold-change vs cycle 0.
With ATGAGG the binding signal was 1.06 ± 0.0374 fold-change vs cycle 0.
Work on GGAACC yielded a binding signal of 0.622 ± 0.0467 fold-change vs cycle 0.
For AGGAAT, the binding signal was 1.49 ± 0.113 fold-change vs cycle 0.
Work on CGATCC yielded a binding signal of 0.584 ± 0.0363 fold-change vs cycle 0.
CTCTCA was tested, and the binding signal was 1.04 ± 0.0372 fold-change vs cycle 0.
With AACTCG the binding signal was 0.871 ± 0.024 fold-change vs cycle 0.
Work on TAACGA yielded a binding signal of 1.26 ± 0.0862 fold-change vs cycle 0.
With CCCTCA the binding signal was 0.665 ± 0.0275 fold-change vs cycle 0.
In the case of ATGAAC, the binding signal is reported as 1.47 ± 0.0678 fold-change vs cycle 0.
AAAAAC gave a binding signal of 1.42 ± 0.0693 fold-change vs cycle 0.
AGGTTG showed a binding signal of 0.945 ± 0.0127 fold-change vs cycle 0.
For CCTTGA, the binding signal was 1.05 ± 0.0247 fold-change vs cycle 0.
With ATGCAC the binding signal was 0.775 ± 0.052 fold-change vs cycle 0.
TGACCA showed a binding signal of 0.899 ± 0.0281 fold-change vs cycle 0.
With CATGAG the binding signal was 1.03 ± 0.0481 fold-change vs cycle 0.
ATTCTG showed a binding signal of 1.28 ± 0.0492 fold-change vs cycle 0.
ACTAAC gave a binding signal of 1.43 ± 0.0927 fold-change vs cycle 0.
AGACTC showed a binding signal of 1.01 ± 0.0334 fold-change vs cycle 0.
